Results filed as inconclusive are left out. Calls of active or inactive are those of the source. Unless noted, calls follow the shape of the dose curve; as a rule, active = well fitted curve in the direction sought with a large enough effect in the repeat runs; inconclusive = weak or mixed curves; inactive = no such curve, though single readings can be large; an effect the other way counts as inactive or inconclusive.
Experiments:
[1] = qHTS assay to identify small molecule that activate the aryl hydrocarbon receptor (AhR) signaling pathway - cell viability counter screen (AID 743086); also: nearly all actives have a fitted effect of over 45% in size; also: potency is read from the fitted curve at half-maximal effect;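 as to viability change, negative = cytotoxic: HepG2 liver cells carrying the AhR DRE luciferase reporter; series mostly up to about 70 µM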
Procedure, shortened: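 HepG2-AhR-luc (HG2L7.5c1) cells, 4000/well, treated 24 h at 37 C with compound; viability measured as CellTiter-Fluor fluorescence after 30 min in the same wells as the luciferase read.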

[2] = molecular target: Peroxisome proliferator-activated receptor gamma (Homo sapiens) (UniProt P37231); experiment: qHTS assay to identify small molecule agonists of the peroxisome proliferator-activated receptor gamma (PPARg) signaling pathway (AID 743094; active = well fitted activation curve with a large enough effect in the signal ratio in the repeat runs, not every such curve was filed as active; the % refers to the signal ratio)
Procedure, shortened: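 Cell-based bla reporter, HEK293H background, PPARg-driven UAS. Pre-incubation 5 h, 37C, 5% CO2. Compound 17 h, 37C. Substrate 1 h RT; fluorescence.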

[3] = molecular target: Peroxisome proliferator-activated receptor gamma (Homo sapiens) (UniProt P37231); experiment: qHTS assay to identify small molecule antagonists of the peroxisome proliferator-activated receptor gamma (PPARg) signaling pathway (AID 743191; calls by dose curve; also: series mostly up to about 63 µM; nearly all actives have a fitted effect of over 30% in size)
Procedure, shortened: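 GeneBLAzer PPARg UAS-bla HEK293H cells, 5 h post-plating, exposed to compounds 17 h at 37C. LiveBLAzer B/G FRET substrate added for 1 h at room temperature; beta-lactamase reporter read by fluorescence intensity.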

[4] = qHTS assay to identify small molecule antagonists of the peroxisome proliferator-activated receptor gamma (PPARg) signaling pathway - cell viability counter screen (AID 743194); also: nearly all actives have a fitted effect of over 55% in size
Procedure, shortened: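 Cytotoxicity counter screen in PPARg-bla HEK293H cells, same wells as reporter assay. Compounds plus 50 nM rosiglitazone (final) for 17 h at 37 C, then viability read by CellTiter-Glo luminescence.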

[5] = qHTS assay for small molecule agonists of the antioxidant response element (ARE) signaling pathway - cell viability counter screen (AID 743203; calls by dose curve; also: nearly all actives have a fitted effect of over 55% in size; also: potency is read from the fitted curve at half-maximal effect)
Procedure, shortened: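 Measured in the same wells as the beta-lactamase ARE reporter, this read-out is CellTiter-Glo luminescence from HepG2 ARE-bla cells given compounds for 16 hrs.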

[6] = qHTS assay for small molecule activators of the heat shock response signaling pathway - cell viability counter screen (AID 743209); also: nearly all actives have a fitted effect of over 50% in size
Procedure, shortened: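 Same-well multiplex: after 2.5 h room-temperature incubation with LiveBLAzer B/G substrate and fluorescence reading, CellTiter-Glo reagent was added to HSE-bla HeLa cells that had received compound for 5 h at 37 C; luminescence read after 30 min.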

[7] = qHTS assay for small molecule activators of the heat shock response signaling pathway (AID 743210; active = well fitted activation curve with a large enough effect in the signal ratio in the repeat runs, with a control signal flat, not every such curve was filed as active; the % refers to the signal ratio;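 also: HeLa cells with beta-lactamase reporter driven by heat shock elements; series mostly up to about 63 µM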)
Procedure, shortened: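 Beta-lactamase reporter read-out: FRET substrate fluorescence after 2.5 h at RT, following 5 h compound treatment at 37 C of HeLa cells carrying HSE-driven bla reporter; quantitative HTS format.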

[8] = qHTS assay to identify small molecule agonists of the peroxisome proliferator-activated receptor delta (PPARd) signaling pathway - cell viability counter screen (AID 743211); also: nearly all actives have a fitted effect of over 55% in size
Procedure, shortened: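 Viability was measured as CellTiter-Glo luminescence (30 min, room temperature) in the same wells as the beta-lactamase readout. GeneBLAzer PPARd UAS-bla HEK293H cells received compound after 5 h plating and were incubated 17 h at 37 C.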

[9] = molecular target: Peroxisome proliferator-activated receptor delta (Homo sapiens) (UniProt Q03181); experiment: qHTS assay to identify small molecule agonists of the peroxisome proliferator-activated receptor delta (PPARd) signaling pathway (AID 743212; calls by dose curve)
Procedure, shortened: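 Read-out: beta-lactamase FRET fluorescence after 2 h room-temperature incubation with LiveBLAzer B/G substrate. Cells were HEK293H carrying a UAS-bla reporter for PPARd, treated at 37 C with DMSO-dissolved compounds.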

[10] = molecular target: Peroxisome proliferator-activated receptor delta (Homo sapiens) (UniProt Q03181); experiment: qHTS assay to identify small molecule antagonists of the peroxisome proliferator-activated receptor delta (PPARd) signaling pathway (AID 743215; active = well fitted inhibition curve with a large enough effect in the signal ratio in the repeat runs, not every such curve was filed as active; the % refers to the signal ratio;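 also: cells stimulated with agonist L165041 at 300 nM final during compound exposure; series mostly up to about 62 µM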)
Procedure, shortened: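 Fluorescence from cleaved LiveBLAzer B/G FRET substrate (2 h, room temperature) reports PPARd-driven beta-lactamase in HEK293H UAS-bla cells. Cells had been treated 17 h at 37 C with compound plus 300 nM final L165041.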

[11] = qHTS assay to identify small molecule agonists of the farnesoid-X-receptor (FXR) signaling pathway - cell viability counter screen (AID 743218); also: nearly all actives have a fitted effect of over 45% in size
Procedure, shortened: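 Readout: CellTiter-Glo luminescence, 30 min RT, multiplexed after the FXR-bla FRET reading. HEK 293T FXR-UAS-bla cells received compound 5 h post-plating and were incubated 16 h at 37 C.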

[12] = qHTS assay to identify small molecule antagonists of the farnesoid-X-receptor (FXR) signaling pathway - cell viability counter screen (AID 743221; active = well fitted cell-killing curve with a large enough effect in the repeat runs, not every such curve was filed as active; also: nearly all actives have a fitted effect of over 50% in size; also: potency is read from the fitted curve at half-maximal effect)
Procedure, shortened: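 Cytotoxicity counter screen run in the FXR-bla reporter wells: HEK 293T cells exposed to compound with 50 uM (final) chenodeoxycholic acid for 16 h, 37 C, then viability measured by CellTiter-Glo luminescence after 30 min, room temperature.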

[13] = molecular target: Vitamin D3 receptor (Homo sapiens) (UniProt P11473); experiment: qHTS assay to identify small molecule agonists of the vitamin D receptor (VDR) signaling pathway (AID 743222; calls by dose curve)
Procedure, shortened: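 Following 4 h attachment at 37C, VDR-bla cells (2,000 per well) received DMSO-dissolved compounds or controls. After 16 h incubation, LiveBLAzer B/G FRET substrate was added and fluorescence read 2 h later at room temperature.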

[14] = molecular target: Vitamin D3 receptor (Homo sapiens) (UniProt P11473); experiment: qHTS assay to identify small molecule antagonists of the vitamin D receptor (VDR) signaling pathway (AID 743223; active = well fitted inhibition curve with a large enough effect in the signal ratio in the repeat runs, not every such curve was filed as active; the % refers to the signal ratio)
Procedure, shortened: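 Antagonist mode: compound added to VDR-bla cells alongside agonist 1alpha,25-dihydroxyvitamin D3 (3 nM final), incubation 16 h at 37C. Read-out is LiveBLAzer FRET fluorescence, 2 h at room temperature.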

[15] = qHTS assay to identify small molecule agonists of the vitamin D receptor (VDR) signaling pathway - cell viability counter screen (AID 743224); also: nearly all actives have a fitted effect of over 50% in size; also: potency is read from the fitted curve at half-maximal effect; as to activity change, negative = cytotoxicity: series mostly up to about 63 µM
Procedure, shortened: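 In parallel with the bla FRET readout, cytotoxicity toward VDR-bla cells after 16 h compound exposure was assessed by CellTiter-Glo, with luminescence recorded after a 30 min room-temperature incubation.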

[16] = qHTS assay for small molecule agonists of the antioxidant response element (ARE) signaling pathway (AID 743202; active = well fitted activation curve with a large enough effect in the signal ratio in the repeat runs, not every such curve was filed as active; the % refers to the signal ratio; also: potency is read from the fitted curve at half-maximal effect)
Procedure, shortened: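 HepG2 ARE-bla reporter line, 2,000 cells/well; 5 h preincubation 37 C/5% CO2; compound (DMSO) 16 h 37 C; B/G FRET substrate 2 h RT; fluorescence intensity.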

[17] = qHTS assay to identify small molecule antagonists of the peroxisome proliferator-activated receptor delta (PPARd) signaling pathway - cell viability counter screen (AID 743213); also: nearly all actives have a fitted effect of over 50% in size
Procedure, shortened: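 Luminescence from CellTiter-Glo, added after the bla read and incubated 30 min at room temperature, gives viability of HEK293H PPARd-bla cells exposed to compounds for 17 h at 37 C with 300 nM L165041.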

[18] = molecular target: Bile acid receptor (Homo sapiens) (UniProt Q96RI1); experiment: qHTS assay to identify small molecule antagonists of the farnesoid-X-receptor (FXR) signaling pathway (AID 743217; active = well fitted inhibition curve with a large enough effect in the signal ratio in the repeat runs, not every such curve was filed as active; the % refers to the signal ratio)
Procedure, shortened: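 FRET fluorescence after 2 h room-temperature LiveBLAzer loading gives the readout. Prior step: FXR-bla HEK 293T cells, seeded and incubated 5 h, received test compounds plus 50 uM final CDCA for 16 h at 37 °C.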

[19] = molecular target: Bile acid receptor (Homo sapiens) (UniProt Q96RI1); experiment: qHTS assay to identify small molecule agonists of the farnesoid-X-receptor (FXR) signaling pathway (AID 743220; active = well fitted activation curve with a large enough effect in the signal ratio in the repeat runs, not every such curve was filed as active; the % refers to the signal ratio)
Procedure, shortened: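 FXR-UAS-bla HEK 293T cells carrying a UAS-driven beta-lactamase reporter were plated for 5 h at 37C/5% CO2, then exposed to DMSO-dissolved Tox21 10K compounds for 16 h at 37C. A LiveBLAzer B/G FRET substrate was loaded for 2 h at room temperature before fluorescence reading.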
% is scaled to controls: 0 for no effect and ±100 for the full control effect.

Chain of Peroxisome proliferator-activated receptor delta (Homo sapiens) (Q03181 whole entry, looked up): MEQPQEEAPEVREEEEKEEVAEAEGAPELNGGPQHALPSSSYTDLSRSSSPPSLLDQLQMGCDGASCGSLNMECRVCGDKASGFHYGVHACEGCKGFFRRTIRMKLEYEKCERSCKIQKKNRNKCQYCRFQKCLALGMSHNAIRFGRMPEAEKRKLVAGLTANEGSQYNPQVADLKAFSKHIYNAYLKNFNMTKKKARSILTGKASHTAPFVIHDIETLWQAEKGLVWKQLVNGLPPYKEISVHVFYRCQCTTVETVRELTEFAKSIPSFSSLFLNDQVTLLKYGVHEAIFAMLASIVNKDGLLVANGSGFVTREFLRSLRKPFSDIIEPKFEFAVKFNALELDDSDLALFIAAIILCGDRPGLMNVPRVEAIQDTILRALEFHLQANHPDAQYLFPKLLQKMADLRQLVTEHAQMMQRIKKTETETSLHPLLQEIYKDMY
Chain of Vitamin D3 receptor (Homo sapiens) (P11473 whole entry, looked up): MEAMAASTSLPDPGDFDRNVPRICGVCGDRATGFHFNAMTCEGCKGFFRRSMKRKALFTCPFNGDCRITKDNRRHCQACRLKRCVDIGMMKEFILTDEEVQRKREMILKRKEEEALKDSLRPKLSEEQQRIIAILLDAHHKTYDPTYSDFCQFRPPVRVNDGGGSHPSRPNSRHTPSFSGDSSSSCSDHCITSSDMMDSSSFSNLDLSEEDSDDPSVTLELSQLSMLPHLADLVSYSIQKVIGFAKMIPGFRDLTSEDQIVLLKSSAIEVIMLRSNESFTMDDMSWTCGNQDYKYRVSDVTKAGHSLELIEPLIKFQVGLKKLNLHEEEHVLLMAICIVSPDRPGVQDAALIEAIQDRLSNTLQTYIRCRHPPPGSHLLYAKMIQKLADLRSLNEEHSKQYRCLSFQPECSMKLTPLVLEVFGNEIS
Chain of Bile acid receptor (Homo sapiens) (Q96RI1 whole entry, looked up): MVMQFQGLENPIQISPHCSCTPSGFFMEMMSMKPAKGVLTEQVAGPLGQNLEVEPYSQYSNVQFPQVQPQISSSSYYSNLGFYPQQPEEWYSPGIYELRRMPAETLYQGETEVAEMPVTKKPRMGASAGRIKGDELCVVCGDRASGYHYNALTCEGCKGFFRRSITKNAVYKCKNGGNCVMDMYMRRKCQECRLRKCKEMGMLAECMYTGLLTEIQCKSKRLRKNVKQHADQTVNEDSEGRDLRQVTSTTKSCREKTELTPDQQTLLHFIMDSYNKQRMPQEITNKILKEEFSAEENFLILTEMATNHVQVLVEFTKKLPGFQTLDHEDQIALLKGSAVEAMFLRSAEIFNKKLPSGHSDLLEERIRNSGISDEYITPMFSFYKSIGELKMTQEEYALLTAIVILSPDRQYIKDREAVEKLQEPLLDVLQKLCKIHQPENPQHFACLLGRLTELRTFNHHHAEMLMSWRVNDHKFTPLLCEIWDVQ
Chain of Peroxisome proliferator-activated receptor gamma (Homo sapiens) (P37231 whole entry, looked up): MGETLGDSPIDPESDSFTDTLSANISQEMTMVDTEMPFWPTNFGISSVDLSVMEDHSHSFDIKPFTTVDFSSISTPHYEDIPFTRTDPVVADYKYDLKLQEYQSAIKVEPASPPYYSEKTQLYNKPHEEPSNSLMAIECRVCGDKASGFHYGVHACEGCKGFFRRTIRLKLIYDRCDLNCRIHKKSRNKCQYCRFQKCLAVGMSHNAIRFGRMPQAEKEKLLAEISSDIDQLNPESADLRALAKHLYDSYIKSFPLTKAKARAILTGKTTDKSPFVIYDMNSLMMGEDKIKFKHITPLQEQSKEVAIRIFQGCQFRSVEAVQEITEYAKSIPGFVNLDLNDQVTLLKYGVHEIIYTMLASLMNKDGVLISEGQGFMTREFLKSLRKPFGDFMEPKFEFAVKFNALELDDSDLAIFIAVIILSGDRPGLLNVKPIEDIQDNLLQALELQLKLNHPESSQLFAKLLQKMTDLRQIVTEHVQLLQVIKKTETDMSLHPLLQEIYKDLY

CNCc1ccc(NC(=O)c2c[nH]c3c2C(=O)CCC3)cc1
inactive: Potency [1] | outcome [2] | Potency [3] | Potency [4] | Potency [5] | Potency [6] | Potency [7] | Potency [8] | outcome [9] | Potency [10] | Potency [11] | Potency [12] | outcome [13] | outcome [14] | Potency [15]

Oc1ccc2c(c1)Cc1ccccc1-2
inactive: Potency [1] | outcome [2] | Potency [4] | Potency [5] | Potency [6] | Potency [7] | Potency [8] | Potency [17] | Potency [10] | Potency [11] | Potency [12] | outcome [14]
active: Potency [16] 34.4 µM

COC(CC(C)CCCC(C)(C)O)OC (centres undefined)
inactive: Potency [1] | outcome [2] | Potency [4] | Potency [16] | Potency [5] | Potency [6] | Potency [7] | Potency [8] | outcome [9] | Potency [17] | Potency [10] | Potency [11] | outcome [13] | Potency [15]

C1=CCC2CC=CC2C1 (centres undefined)
inactive: Potency [1] | outcome [2] | Potency [3] | Potency [4] | Potency [5] | Potency [7] | Potency [8] | outcome [9] | Potency [17] | Potency [10] | outcome [18] | Potency [11] | Potency [19] | Potency [12] | outcome [13] | outcome [14] | Potency [15]

CCOC(=O)c1c(N)sc2c1CCN(Cc1ccccc1)C2
inactive: Potency [1] | outcome [2] | Potency [3] | Potency [4] | Potency [5] | Potency [6] | Potency [7] | Potency [17] | Potency [11] | Potency [12] | outcome [14] | Potency [15]

CCSC(=O)N(CC)CC
inactive: Potency [1] | outcome [2] | Potency [4] | Potency [5] | Potency [6] | Potency [7] | Potency [8] | outcome [9] | Potency [17] | Potency [10] | Potency [11] | Potency [12] | outcome [13] | outcome [14] | Potency [15]

BrC(Br)C(Br)Br
inactive: Potency [1] | outcome [2] | Potency [4] | Potency [16] | Potency [5] | Potency [7] | Potency [8] | outcome [9] | Potency [17] | Potency [10] | Potency [11] | Potency [12] | outcome [13] | outcome [14] | Potency [15]

O=S(=O)(O)CO
inactive: Potency [1] | outcome [2] | Potency [3] | Potency [4] | Potency [16] | Potency [5] | Potency [7] | Potency [8] | Potency [17] | Potency [11] | Potency [12] | outcome [13] | outcome [14] | Potency [15]

O=C(O)CCC(=O)OC[C@@H](NC(=O)C(Cl)Cl)[C@H](O)c1ccc([N+](=O)[O-])cc1
inactive: Potency [1] | outcome [2] | Potency [4] | Potency [16] | Potency [5] | Potency [6] | Potency [8] | outcome [9] | Potency [17] | Potency [10] | Potency [11] | Potency [12] | Potency [15]

CC1=CC[C@@H]2C[C@H]1C2(C)C
inactive: Potency [1] | outcome [2] | activity change, negative = cytotoxicity [4] -33.5% [at 13.2 µM] | activation [16] -11.5% [at 18.1 µM] | viability change, negative = cytotoxic [5] -20.1% [at 18.1 µM] | activity change, negative = cytotoxicity [6] -3.23% [at 13.2 µM] | activity change, negative = cytotoxicity [8] -15.6% [at 13.2 µM] | activation [9] 0.18% [at 13.2 µM] | viability change, negative = cytotoxic [17] -2.53% [at 13.7 µM] | viability change, negative = cytotoxic [11] 17.4% [at 13.2 µM] | activation [13] -15.3% [at 13.4 µM] | activity change, negative = cytotoxicity [15] 3.15% [at 13.2 µM]

Nc1ccc(F)cc1
inactive: Potency [1] | outcome [2] | Potency [4] | Potency [16] | Potency [5] | Potency [6] | Potency [7] | outcome [9] | Potency [17] | Potency [11] | Potency [12] | outcome [13] | outcome [14] | Potency [15]

Cc1c[nH]c2ccccc12
inactive: Potency [1] | outcome [2] | Potency [4] | Potency [5] | Potency [6] | Potency [7] | Potency [8] | outcome [9] | Potency [17] | Potency [10] | Potency [11] | Potency [12] | Potency [15]

Nc1nc(-c2ccc([N+](=O)[O-])cc2)cs1
inactive: Potency [1] | outcome [2] | Potency [3] | Potency [4] | Potency [5] | Potency [6] | Potency [7] | Potency [8] | Potency [11] | Potency [19] | Potency [12]

CC(=O)Oc1cccc(O)c1
inactive: Potency [1] | outcome [2] | Potency [4] | Potency [5] | Potency [6] | Potency [7] | Potency [8] | Potency [17] | outcome [18] | Potency [11] | Potency [19] | Potency [12] | outcome [14] | Potency [15]

CCN(Cc1cccc(S(=O)(=O)O)c1)c1ccc(C(=C2C=CC(=[N+](CC)Cc3cccc(S(=O)(=O)O)c3)C=C2)c2ccccc2S(=O)(=O)[O-])cc1
inactive: outcome [2] | Potency [4] | Potency [16] | Potency [7] | outcome [9] | Potency [17] | Potency [10] | outcome [18] | Potency [11] | Potency [19] | outcome [13] | outcome [14]
active: Potency [1] 27.4 µM | Potency [12] 13.9 µM

COC(=O)Nc1nc2ccc(C(=O)C3CC3)cc2[nH]1
inactive: Potency [4] | Potency [16] | Potency [6] | Potency [10] | Potency [11] | Potency [15]

COc1cc(NCc2ccc3nc(N)nc(N)c3c2C)cc(OC)c1OC
active: Potency [1] 29.8 µM | Potency [5] 0.0376 µM | Potency [15] 0.15 µM
inactive: Potency [7] | outcome [9] | Potency [10] | Potency [19] | outcome [13] | outcome [14]

Oc1cccc2[nH]ccc12
inactive: Potency [3] | Potency [4] | Potency [5] | Potency [7] | Potency [8] | outcome [9] | Potency [17] | Potency [10] | outcome [18] | Potency [11] | Potency [19] | Potency [12] | outcome [13] | Potency [15]

COc1ccc(C(=O)NCc2ccc(OCCN(C)C)cc2)cc1OC
inactive: Potency [1] | Potency [3] | Potency [4] | Potency [16] | Potency [5] | Potency [6] | Potency [7] | Potency [8] | outcome [9] | Potency [10] | Potency [11] | outcome [13] | outcome [14] | Potency [15]

Source: PubChem BioAssay (Tox21)
